Compound activity (PubChem)
A selection: hits, their analogues and other compounds. The true share with any hit is near 6.1%.
VP16 counter – Gal4-VP16 reporter inhibition counter-screen | Drosophila S2 Gal4-VP16 UAS-luciferase, luminescence, 20 h | 310,000 compounds, 3.5% hits | Potency, µM (top dose mostly 53.6 µM), usual class: inhibitors;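 note: Gal4-VP16 expression switched on by copper sulfate through the metallothionein promoter; nearly all actives have a fitted effect of over 50% in size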
RORgamma inh – inhibitors of mouse ROR gamma transcriptional activity | P51450 | Drosophila S2 Gal4-RORgamma UAS-luciferase reporter, 20 h | Potency, µM (titrated, usually from 53.6 µM), actives largely listed as inhibitors | 310,000 compounds, 5.4% hits | AID 2551; note: nearly all actives have a fitted effect of over 60% in size
Target sequence (P51450 whole entry, looked up, the tested form may be a part): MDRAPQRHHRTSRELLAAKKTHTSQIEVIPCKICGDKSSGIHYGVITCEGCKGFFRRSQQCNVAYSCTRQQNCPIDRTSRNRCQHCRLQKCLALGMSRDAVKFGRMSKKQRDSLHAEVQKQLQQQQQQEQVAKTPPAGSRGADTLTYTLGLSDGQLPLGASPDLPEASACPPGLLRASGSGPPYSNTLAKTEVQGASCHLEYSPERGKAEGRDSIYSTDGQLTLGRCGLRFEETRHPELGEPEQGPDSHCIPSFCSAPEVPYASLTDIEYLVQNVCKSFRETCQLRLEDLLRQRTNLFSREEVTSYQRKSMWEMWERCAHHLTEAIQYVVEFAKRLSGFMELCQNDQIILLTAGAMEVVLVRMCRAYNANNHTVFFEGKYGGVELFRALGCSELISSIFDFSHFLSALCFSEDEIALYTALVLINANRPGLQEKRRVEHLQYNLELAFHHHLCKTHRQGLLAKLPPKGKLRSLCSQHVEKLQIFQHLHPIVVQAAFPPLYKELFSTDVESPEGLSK
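Stably transfected Drosophila Schneider cells are the test system, with ROR gamma fused to Gal4 and luciferase under UAS control; luminescence is read after 20 hr of 700 uM copper sulfate induction at ambient temperature.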
TGFb inhibitor – blocks TGF-b signaling. HepG2 CAGA-GFP TGF-b/SMAD3 reporter, GFP fluorescence, 18 h; TGF-beta stimulated, 500 pg/mL final. Potency, µM (doses to about 46.1 µM), most hits filed as inhibitors. 410,000 compounds, 1.2% hits; note: nearly all actives have a fitted effect of over 65% in size
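Inhibition was scored as loss of TGF-beta-induced (500 pg/mL final, 18 hours, 37 degrees C) GFP in HEPG2 cells carrying a CAGA-GFP reporter, in DMEM with 1% FBS. Well GFP was summed per cell; Activity was normalised to unstimulated and stimulated DMSO wells, then concentration-response fitting.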
S2 tox – cell viability loss in ATXN counter-screen; S2 cells (HEK-293 line with an ATXN2-luciferase reporter) viability, CellTiter-Fluor protease fluorescence, 24 h; Potency, µM (doses to about 56.7 µM), usual class: cytotoxic; 400,000 compounds, 0.49% hits; AID 651635; note: nearly all actives have a fitted effect of over 40% in size
HepG2 viability – counter-screen for TGF-b inhibitors: cytotoxicity in HepG2 cells; HepG2 CAGA-GFP viability, ATP luminescence, 18 h; Potency, µM (highest dose often 46.1 µM), most hits filed as cytotoxic; 410,000 compounds, 0.76% hits
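HepG2 CAGA-GFP cells (1000/well, DMEM with 1% FBS) received compound, then TGF-beta at 500 pg/mL final, and were incubated 18 hours at 37 degrees C. Viability was read by CellTiter-Glo luminescence. Media-only wells were set as complete cell-killing and DMSO as no toxicity.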
ATXN2 expr inh – reduces ATXN2 reporter expression in HEK-293 cells; HEK-293 ATXN2-luciferase reporter, luminescence, 24 h; Potency, µM (highest dose often 57 µM), hits mostly inhibitors; 360,000 compounds, 0.72% hits; note: nearly all actives have a fitted effect of over 55% in size
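qHTS (up to 57 uM final) was run with 24 h compound exposure of reporter cells at 37 °C. Each well was multiplexed: SteadyGlo luminescence measured ATXN2-luciferase expression after a fluorogenic Gly-Phe-AFC viability readout (25 uM final).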
Each line names hits and unclear results; the compound was inactive in the other large screens; ! = not confirmed by another sample. Calls come from the whole dose curve; as a rule, active = well fitted curve in the direction sought with a large enough effect; inconclusive = small, poorly fitted or top-dose-only effect, or another doubt; inactive = no such curve, though single readings can be large; an effect the other way counts as inactive or inconclusive.

CCNc1ncc2nc(C)c(=O)n(C[C@H]3CCCO3)c2n1	none (no result: TGFb inhibitor, S2 tox, HepG2 viability, ATXN2 expr inh)
COc1cc(N=C2C(=O)N3c4c(cccc42)C(C)=CC3(C)C)cc(OC)c1	TGFb inhibitor inconclusive
O=C(N/N=C/c1cc2c(cc1[N+](=O)[O-])OCO2)c1ccc2c(c1)OCO2	none
Cc1ccccc1OCCNc1cc(N2CC(C)NC(C)C2)ccc1[N+](=O)[O-] (configuration not stated)	VP16 counter inconclusive, RORgamma inh inconclusive, TGFb inhibitor inconclusive, S2 tox 24µM, ATXN2 expr inh inconclusive
O=C(OCC(=O)N1CCCc2ccccc21)c1cncc(Br)c1	VP16 counter 1.1µM, RORgamma inh inconclusive
Cc1cccc(NC(=O)CSc2nnc(-c3ccccc3C)o2)c1	RORgamma inh 5µM
CN1C/C(=C/c2ccc(B(O)O)cc2)C(=O)/C(=C/c2ccc(B(O)O)cc2)C1	VP16 counter 4.5µM, RORgamma inh 2µM (no result: TGFb inhibitor, S2 tox, HepG2 viability, ATXN2 expr inh)
O=c1cc(COc2ccc(Cl)cc2Cl)nc2scc(-c3ccccc3)n12	none (no result: VP16 counter, RORgamma inh)
CCOc1cc(/C=N/Nc2cc(C)nc(-n3nc(C)cc3C)n2)ccc1O	VP16 counter 17.8µM, RORgamma inh inconclusive, TGFb inhibitor inconclusive, S2 tox inconclusive, ATXN2 expr inh 1.26µM
CC(=O)Nc1cccc(-c2nnc(SCC(=O)c3cc([N+](=O)[O-])ccc3Cl)o2)c1	none (no result: VP16 counter, RORgamma inh)
Cn1c(CCc2ccccc2)n[nH]c1=S	RORgamma inh 13µM
O=C1C=C(/C=C/c2ccccc2)C[C@@H](c2ccc(F)cc2)C1	TGFb inhibitor inconclusive (no result: VP16 counter, RORgamma inh)
CCC(C)NC(=O)CSc1nc2cc3c(cc2c(=O)n1CCCCCC(=O)NCc1ccc(OC)cc1)OCO3 (configuration not stated)	none (no result: VP16 counter, RORgamma inh, S2 tox, ATXN2 expr inh)
Cc1nn(C)cc1CN1CCOc2ccc(C(C)(O)COc3ccccc3)cc2C1 (configuration not stated)	none (no result: VP16 counter, RORgamma inh, TGFb inhibitor, HepG2 viability, ATXN2 expr inh)
CN1CCN(C(=S)NC(=O)c2ccc(C(C)(C)C)cc2)CC1	VP16 counter 2.5µM, RORgamma inh 1.4µM
CCCCc1c(C)[nH]c2c(OC)cccc2c1=S	none (no result: VP16 counter, RORgamma inh, S2 tox, ATXN2 expr inh)
CC1(C)S[C@@H]2[C@H](NC(=O)Cc3ccccc3)C(=O)N2[C@H]1C(=O)O (tested in a mixture with another compound)	none (no result: VP16 counter, RORgamma inh, TGFb inhibitor, HepG2 viability)
COCCn1c(=O)c(-c2cccs2)nc2cnc(N3CCOCC3)nc21	none (no result: TGFb inhibitor, S2 tox, HepG2 viability, ATXN2 expr inh)
C=C1C=C(C(F)F)n2ncc(C(=O)NCc3ccc(OC)cc3)c2N1	none (no result: VP16 counter, RORgamma inh, S2 tox, ATXN2 expr inh)
COc1ccc2cc(C(N)=O)/c(=N\NC(=O)c3ccccc3)oc2c1	VP16 counter inconclusive, RORgamma inh 13µM, ATXN2 expr inh inconclusive
CC(=O)N1CCN(C(=S)NC(=O)C23CC4CC(CC(C4)C2)C3)CC1	RORgamma inh 14µM
COc1ccc(Br)cc1CSC(=N)N	RORgamma inh inconclusive
O=C(O)c1cccc(NC(=S)N/N=C/c2ccccn2)c1	VP16 counter inconclusive, RORgamma inh 4.47µM (no result: ATXN2 expr inh)
CCN(Cc1ccccc1)C(=O)c1cc2ccc3cccnc3c2[nH]1	TGFb inhibitor inconclusive (no result: VP16 counter, RORgamma inh, S2 tox, ATXN2 expr inh)
Cc1ccccc1C(=O)NC(=S)Nc1ccc(N2CCOCC2)cc1	VP16 counter inconclusive, RORgamma inh 20µM
Cc1ccc(NC(=O)C2COc3ccccc3O2)c(C)c1 (configuration not stated)	none
CCCc1cc(NCCCn2ccnc2)n2nc(C)c(-c3ccccc3)c2n1	RORgamma inh inconclusive
Cc1cc(C)c(S(=O)(=O)/N=C2/C=C(Sc3ncn[nH]3)C(=O)c3ccccc32)cc1C	VP16 counter 3.16µM, RORgamma inh 3.98µM, TGFb inhibitor 0.891µM, S2 tox 22.4µM, HepG2 viability 1.78µM, ATXN2 expr inh 14.1µM
CC1(C)CC(=O)C2=C(C1)NC(=S)C(C#N)C21CCCCC1 (configuration not stated)	RORgamma inh 10µM, S2 tox inconclusive
Oc1cc2c(cc1O)[C@H]1c3ccc(O)c(O)c3OC[C@@]1(O)C2	RORgamma inh inconclusive, S2 tox inconclusive
CCOc1ccc(NC(=O)N(CCN2CCOCC2)Cc2ccc3c(c2)CCCN3CC)cc1	TGFb inhibitor inconclusive
Cc1nc(-c2cccc(NC(=O)c3ccco3)c2)cs1	none
O=C(N/N=C/c1sc2ccccc2c1O)c1cccc2ccccc12	VP16 counter 4.47µM, RORgamma inh 1.78µM, ATXN2 expr inh inconclusive (no result: S2 tox)
Cc1ccn2c(=O)cc(COc3ccc(NC(=O)COc4ccccc4)cc3)nc2c1	none (no result: VP16 counter, RORgamma inh, S2 tox, ATXN2 expr inh)
Cc1ccc2c(c1)CN(CCNC(=O)c1ccc3nc(C)[nH]c3c1)CC(C)O2 (configuration not stated)	none (no result: VP16 counter, RORgamma inh, TGFb inhibitor, HepG2 viability, ATXN2 expr inh)
COc1cccc(OC)c1C(=O)Nc1cc(C)nn1-c1nc2ccccc2[nH]1	VP16 counter inconclusive, RORgamma inh 3.5µM, S2 tox inconclusive
